This is one part of a sample in which hits are shown more often than they occur.
Pf Dd2 inh = Plasmodium falciparum Dd2 growth inhibition; P. falciparum Dd2 growth, SYBR Green, 72 h; Potency, µM (doses to about 28.9 µM), usual class: inhibitors; hit rate 4.3% among 120,000; active = well fitted inhibition curve with a large enough effect; note: nearly all actives have a fitted effect of over 65% in size
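Readout: SYBR Green fluorescence, 485 nm excitation, 535 nm emission, after ~16 h lysis at 37C. Before that, Dd2-infected red cells (2.5% hematocrit) grew 72 h with compound, 29 uM top final concentration.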
Of the large screens only hits and unclear results are named; the others gave an inactive call.

COc1cc(NC(=O)c2cc3c(s2)-c2ccccc2OC3)cc(OC)c1OC	Pf Dd2 inh 5.62µM
CC(=O)N1CC2(CCN(C(=O)c3ccc(Cl)cc3)CC2)Cc2ccccc21	none
CC(C)Nc1ccc2nnc(-c3ccccn3)n2n1	none
CC(O)c1cc2n(n1)CCN(C(=O)C1(c3ccc(Cl)cc3)CCC1)C2 (centres undefined)	none
CCCOc1ccc(Nc2cc(C)nc(C)n2)cc1	none
Cc1cccc(C(=O)N2CCCCCNC(=O)[C@H]3C[C@H](C(=O)N4CCc5ccccc5C4)C[C@H]32)c1	Pf Dd2 inh 8.9µM
CN(CC(=O)N1CCC(CCOc2ccccc2F)C1)S(=O)(=O)c1cccs1 (centres undefined)	none
COc1ccccc1C(=O)Nc1ccc([C@H]2OCC(=O)N(Cc3ccccc3)[C@@H]2CO)cc1	none
Cc1cc(F)ccc1NC(=O)Cn1nc(N2CCN(c3ccccc3)CC2)ccc1=O	none
COc1ccc(N2CCN(C3CCCN(CC(N)=O)C3)CC2)cc1 (centres undefined)	none
C[C@@]12CO[C@@H](CNS(C)(=O)=O)O[C@@H]1CC[C@]1(C)[C@@H]2CC[C@@H](O)[C@H]1CC(=O)NCc1ccco1	none
COCCCNC(=O)c1cccc2c1CCN2C(=O)Nc1cccc(C)c1	none
CCNC(=O)NC[C@@H]1C=C(C)[C@H](CC(=O)NCc2ccccn2)C[C@H]1C(C)C	none
COc1ccc(Cl)cc1C(=O)NCc1nnc2c(-c3nc(C(C)C)no3)cccn12	Pf Dd2 inh 1.8µM
CC1=C[C@@H](CN2CCC(C(N)=O)CC2)[C@H](C(C)C)C[C@H]1Cc1nnc(C(C)(C)C)o1	none
Cc1cc(C)nc(-n2nc(C)c3c2N(Cc2ccccc2C)C(=O)CC3c2ccc(Cl)cc2)n1 (centres undefined)	Pf Dd2 inh 8.91µM
CCCCN(CCCC)CCNC(=O)c1cn(CC)c2ccc(S(=O)(=O)N(C)C3CCCCC3)cc2c1=O	none
O=C(O)C1(Oc2ccc(Cl)cc2)CCN(c2cnccn2)CC1	none
O=C(NC1CC1)C1(c2ccc(Cl)cc2)CCOCC1	none
CCc1ccc2oc(C(=O)Nc3nonc3CC)c(C)c2c1	none
CN(C)CC(=O)N1Cc2ccccc2CC2(CCCN(CC3CCNCC3)C2)C1 (centres undefined)	none
Cc1ccc(-c2nc3cc(Cl)ccc3o2)cc1NC(=O)c1cc([N+](=O)[O-])ccc1N1CCOCC1	none
CCCN1CCC2(CCN(C(=O)c3ccc(F)cc3)CC2)Oc2ccccc21	none
CC(C)CCN(C)Cc1cccn1C	none
Cc1ccc(-c2nc(-c3cccs3)c(-c3cccs3)[nH]2)cc1	none
Cc1cc(Cn2cc3c4c(cccc42)[C@H](CC(C)C)N[C@H](C(=O)NC2CCC2)C3)no1	none
O=C(c1cnn2ccccc12)N1CCC(Cc2cccc(CO)c2)C1 (centres undefined)	none
COCc1nc2nc(-c3ccccc3)c(Nc3ccc(F)c(OC)c3)cc2n1C	none
CC(C)NC(=O)C[C@@H]1O[C@H](CNC(=O)Nc2ccccc2)[C@@H](O)[C@H]1O	none
CC(C)n1cnnc1-c1nn(C)c2c1CN(C(=O)Cc1c[nH]c3ccccc13)CC2	Pf Dd2 inh 8.9µM
O=C(c1cnc(-c2cccs2)nc1)N1CCN(CCO)CC(O)C1 (centres undefined)	none
COc1cccc(NC(=O)N2CCC[C@@H](O)[C@H](NC(=O)c3ccc(OCCN4CCCC4)cc3)C2)c1	none
CCOC(=O)c1ccc(NC(=O)C2CCCN(c3ncnc4onc(C)c34)C2)cc1 (centres undefined)	Pf Dd2 inh 7.9µM
Cc1nc(NCC2CC2)ncc1C(=O)O	none
COc1ccc(-n2cc(-c3ccccc3)c3c(SC(C)C(C)=O)ncnc32)cc1 (centres undefined)	none
COc1ccccc1/C=C/C(=O)Nc1nc2n(n1)C(c1ccc(F)cc1)C=C(c1ccccc1)N2 (centres undefined)	Pf Dd2 inh 10µM
O=C(COc1ccc(F)cc1)N1CCCCC1c1nc(CCOCC2CCCC2)no1 (centres undefined)	none
C[C@H]1[C@@H]2[C@@H](O)C([C@H](C)C(=O)NC3CC3)CC[C@@]2(C)CC[C@@H]1NC(=O)c1cnccn1 (some centres undefined)	none
CN(C)c1nc2c(c(=O)[nH]1)CCN(Cc1cc(F)ccc1F)CC2	none
C[C@@H]1CN(C(=O)c2ccc(F)cc2F)CC[C@@]1(O)C1CCOCC1	none
CN1C(=O)c2cccn2CC1C(=O)N1CCCC1 (centres undefined)	none
COc1ccc(N2CCN(CCCNC(=O)Cn3c(-c4cccs4)cc4ccccc43)CC2)cc1	Pf Dd2 inh 11µM
O=C(O)c1ccc(-c2nc3ncccc3[nH]2)cc1	none
C[C@@H](NC(=O)C12CC3CC(CC(C3)C1)C2)c1onc(-c2ccccc2)c1C(=O)O	none
COCC(c1ccccn1)N(C)Cc1cn(-c2ccccc2)nn1 (centres undefined)	none
Cc1noc(C)c1-c1cc2cc(C(C)C)oc2c(NCCN2CCOCC2)n1	Pf Dd2 inh 10µM
Cc1noc([C@@H]2CC(F)(F)CN2)n1	none
CCOC(=O)c1c(NC(=O)CSc2cn(CCNC(=O)c3ccccc3OC)c3ccccc23)sc2c1CCC2	Pf Dd2 inh 11µM
COc1cccc(NC(=O)CC2Nc3cc(C)c(C)cc3NC2=O)c1 (centres undefined)	Pf Dd2 inh 2.2µM
COCCOC1CCOC2(CCN(C(=O)c3cccc(F)c3)CC2)C1 (centres undefined)	none
c1cncc(CN2CCC(C3CCN(Cc4ccc[nH]4)C3)CC2)c1 (centres undefined)	none
COC1CCCOC12CCN(C(=O)CCCn1cncn1)CC2 (centres undefined)	none
CCOC(=O)c1cnc2c(C)cc(C)cc2c1Nc1ccccc1OCC	none
COCC1CN(C2CCC2)CC12CCN(C(=O)c1ccccn1)CC2 (centres undefined)	none
C=CCNC(=O)N1CC[C@H]2CC(=O)N(C3CCCCC3)CC[C@H]2C1	none
Cc1cc(CNc2ncnc3c2CCN(C(=O)c2ccoc2)CC3)no1	none
CCc1ncc(CN2CCCC23CCN(c2ccc(C(F)(F)F)cn2)CC3)cn1	Pf Dd2 inh 7.9µM
COc1ncccc1C(=O)N1CCc2onc(-c3cccc4ccccc34)c2C1	none
COCc1nc(C2CCCN(C(=O)COc3cccc(C)c3)C2)no1 (centres undefined)	none
CN1CCCC2(Cc3ccccc3CN(C(=O)c3ccccc3)C2)C1 (centres undefined)	none
CCOc1ccccc1CN1CCC2(CCN(C(=O)c3ccc(C)cc3)CC2)Oc2ccccc21	none
O=C(Nc1cccc(Cl)c1F)N1CCC(OC2CCN(Cc3ccccc3)CC2)CC1	Pf Dd2 inh 6.31µM
CCOc1ccccc1NC(=O)c1c(NCc2ccc(C)o2)sc2c1CCCCC2	Pf Dd2 inh 13µM
O=C(NCc1ccccc1)N1CC[C@H](c2nc3ccc(F)cc3[nH]2)C1	none
COc1ccc(Nc2ncnc3onc(-c4ccc(Cl)cc4)c23)cc1Cl	none
CC(c1n[nH]c(=O)n1CCc1ccccc1F)n1cccn1 (centres undefined)	none
